Assay outcomes from PubChem BioAssay.
Shiga inhibitor = Shiga toxin inhibition | Vero cells, Shiga toxin protein synthesis inhibition reporter | inhibition, % at 38.7 µM | actives 9.2% (n = 290,000) | AID 2315; in the data active = inhibition mostly above about 28%, no sharp cut-off; inactive = mostly below about 43%; note: 0% is about no effect
Cycloheximide cs = affects cycloheximide protein synthesis inhibition readout, counter-screen | actives 12% (n = 300,000) | max response, % | cell reporter, cycloheximide protein synthesis inhibition counterscreen; in the data active = max response mostly above about 13%, no sharp cut-off; inactive = mostly below about 14%; note: read at 38.3 µM for the half of the compounds with a filed dose; 0% is about no effect
AMA1 RON2 block = inhibitors of Plasmodium falciparum AMA1-RON2 interaction | AlphaScreen AMA1-biotinylated RON2 peptide binding | actives 0.2% (n = 360,000) | Potency, µM (top dose mostly 58.2 µM), for the others: top-dose activity change, negative = inhibition, most hits filed as inhibitors;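 note: potency is the fitted concentration of half-maximal effect; 0% = vehicle wells and -100% = peptide control; nearly all actives have a fitted effect of over 45% in size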
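AMA1 (3D7) with his tag at 25 nM final met compounds first, then biotinylated RON2 peptide at 25 nM; detection used donor plus acceptor beads, 10 µg/mL apiece, read by AlphaScreen after 30 min at room temperature.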
AmpC inh detg = blocks E. coli AmpC beta-lactamase in detergent assay | actives 0.041% (n = 370,000) | Potency, µM (titrated, usually from 114 µM), for the others: at the highest dose activity change, negative = inhibition, hits mostly inhibitors | AmpC hydrolysis of nitrocefin, absorbance 480 nm, 0.01% Triton;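 note: potency is the fitted concentration of half-maximal effect; 0% = no-compound wells and -100% = no-enzyme wells; nearly all actives have a fitted effect of over 25% in size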
Target sequence (P00811 whole entry, looked up): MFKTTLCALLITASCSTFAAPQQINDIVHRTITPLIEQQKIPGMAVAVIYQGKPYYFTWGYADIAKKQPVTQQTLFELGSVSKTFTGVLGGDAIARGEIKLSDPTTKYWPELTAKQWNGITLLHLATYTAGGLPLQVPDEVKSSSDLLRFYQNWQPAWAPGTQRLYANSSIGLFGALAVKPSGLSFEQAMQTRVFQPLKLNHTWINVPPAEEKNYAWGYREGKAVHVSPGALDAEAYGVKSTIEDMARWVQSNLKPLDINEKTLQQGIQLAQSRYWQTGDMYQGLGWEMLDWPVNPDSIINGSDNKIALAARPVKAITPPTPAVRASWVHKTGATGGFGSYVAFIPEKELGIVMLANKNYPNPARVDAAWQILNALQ
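20 mM phosphate pH 7.0 + 0.01% (detergent screen) or 0.0001% Triton X-100; 5.3 nM AmpC reagent; cpd preinc 15 min RT; nitrocefin (800 uM stock) to start; A480 q20 s × 4 min; Activity was normalised to no-enzyme and no-compound control wells.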
SARS PLP yeast = blocks SARS-CoV papain-like protease in a yeast assay; Potency, µM (doses to about 32.9 µM), for inactives: at the highest dose activity, positive = growth rescue, actives largely listed as activators; actives 0.19% (n = 330,000); S. cerevisiae expressing SARS-CoV PLpro, growth rescue; calls by dose curve; note: potency is the fitted concentration of half-maximal effect; 0% is about no effect; nearly all actives have a fitted effect of over 55% in size
AmpC inh no detg = blocks E. coli AmpC beta-lactamase in detergent-free assay; P00811; AmpC nitrocefin hydrolysis, absorbance 480 nm, 0.0001% Triton; Potency, µM (doses to about 57.1 µM), without a hit: at the highest dose activity change, negative = inhibition, hits mostly inhibitors; actives 0.52% (n = 330,000);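 note: potency is the fitted concentration of half-maximal effect; plate controls were no compound for no effect and no enzyme for full effect; nearly all actives have a fitted effect of over 20% in size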
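AmpC (5.3 nM in the dispensed reagent) in 20 mM phosphate pH 7.0 with 0.01% (detergent screen) or 0.0001% Triton X-100 was preincubated with compounds for 15 min at room temperature. Nitrocefin was then added from an 800 uM solution, and hydrolysis was followed at 480 nm.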
* marks the source's active call; other numbers are inactive results; ? = inconclusive; / = no result given; + = active, no number; [ ] = remark or other dose. Many of the other results were omitted from the sample, so hits are more common in it than they were. Unless noted, calls come from the whole dose curve; as a rule, active = well fitted curve in the direction sought with a large enough effect; inconclusive = small, poorly fitted or top-dose-only effect, or another doubt; inactive = no such curve, though single readings can be large; an effect the other way counts as inactive or inconclusive.

SMILES | Shiga inhibitor | Cycloheximide cs | AMA1 RON2 block | AmpC inh detg | SARS PLP yeast | AmpC inh no detg
CCCCn1c(-c2ccco2)n[nH]c1=S | -9.6 | 3.6 | 58.6% | -4.5% | 11.9% | 1.5%
Nc1nc(Br)c2ccccc2c1-c1ccccc1 | 20.2 | 16.3 | 32.1% | -12.5% | 0.1% | -30.5%
Cc1c(CCO)c(=O)n2n1CCCC2 | / | / | 3.5% | / | / | /
N=C1SCC(=O)N1/N=C/c1ccccc1 | 53.1* | 23.6* | 24.8% | ? | -2.2% | -18.0%
Cc1cc(C)n2c(C)nnc2c1 | -4.4 | 0.5 | -2.7% | -11.2% | 2.2% | -5.6%
O=C(NCCO)c1c(O)c2cccc3c2n(c1=O)CC3 | -15.3 | -1.6 | 0.0% | -5.4% | -8.7% | 7.6%
CCn1c(C)nc2cc(C(=O)NNC(=O)Nc3ccc(Cl)cc3)ccc21 | -4.2 | -2.9 | 31.5% | -0.9% | 0.3% | -14.9%
Cc1cccc(-c2noc(-c3ccoc3C)n2)c1 | 100.4* | 34.8* | 0.0% | 2.6% | 2.8% | -18.0%
COCCN(C(=O)C1CC1)c1nnc(-c2cccc(C)c2)s1 | 28.6 | 15.1* | -15.6% | -18.7% | 5.1% | 86.4%
O=C1CCCCC/C1=N/Nc1ccc(OCc2ccccc2)cc1 | 27.8 | 12.0* | -1.9% | -8.6% | -1.3% | -26.9%
Cc1ccc(NC(=O)c2ccc3c(c2)OCCO3)cc1S(=O)(=O)Nc1cccc(Cl)c1 | 87.8* | 45.4* | -9.8% | -8.4% | -17.3% | -14.5%
CN1CCN(C(=O)CC2(CC(=O)O)CCCC2)CC1 | 2.7 | 3.8 | -2.0% | ? | -1.1% | -41.1%
COc1ccc(CC(NC(C)=O)C(=O)NC2CCN(S(=O)(=O)c3ccccc3)CC2)c(OC)c1 (configuration not stated) | 3.6 | 0.8 | -2.5% | 2.5% | ? | 109.8%
O=C(Nc1cccc(Cl)c1Cl)Nn1cnnc1 | -8.6 | 0.6 | 10.7% | ? | -0.6% | -18.3%
CN(Cc1ccccc1)C(=O)COC(=O)c1ccc(Cl)c(N)c1 | 66.7* | 51.2* | -9.5% | 3.7% | 9.8% | -3.4%
Cc1cccc(Cn2c(=O)n(Cc3ccc4c(c3)OCO4)c(=O)c3oc4ccccc4c32)c1 | / | / | / | 14.5% | / | /
O=C(Nc1ccc(N2CCOCC2)cc1)c1cn2ccccc2n1 | 55.5* | 47.4* | -17.3% | -7.3% | -5.0% | -2.4%
COc1ccc(C2C(C(=O)NCc3cccnc3)c3cc(OC)c(OC)cc3C(=O)N2C)cc1 (configuration not stated) | 3.6 | -2.4 | 14.4% | 3.2% | -6.9% | 20.5%
CC(C)C(=O)Nc1nc2cc3c(cc2s1)OCO3 | 76.8* | 26.1* | -7.2% | ? | -9.7% | 10µM*
CN(C)S(=O)(=O)c1ccc(-c2cn3ccccc3n2)cc1 | 65.3* | 34.7* | 0.0% | -4.9% | -21.8% | -7.8%
COc1ccc(C2C=C(C)Nc3nc4ccccc4n32)cc1 (configuration not stated) | 110.9* | 42.9* | 39.7% | ? | -1.1% | -14.3%[11.4 µM]
CCn1nnc(NC(=O)c2ccc([N+](=O)[O-])o2)n1 | 6.1 | 18.8 | -4.1% | -2.1% | -0.8% | -8.7%
CCc1ccc(/C(C)=N/NC(=O)C(O)c2ccccc2)s1 (configuration not stated) | / | / | 0.4% | / | / | /
COc1cc(OC)c(NC(=O)CC(=O)Nc2cc(Cl)c(OC)cc2OC)cc1Cl | / | 4.6 | -1.7% | ? | 5.0% | 42.2%
COc1ccc(/C=N/Nc2nncc3ccccc23)c(OC)c1 | 105.8* | 51.0* | 4.8% | -0.8% | 0.2% | -3.3%
SMILES | Shiga inhibitor | Cycloheximide cs | AMA1 RON2 block | AmpC inh detg | SARS PLP yeast | AmpC inh no detg
Cc1cc(C(=O)OCc2nc3ccccc3s2)c(C)o1 | 105.2* | 52.7* | -1.1% | 1.0% | / | /
c1ccc2c(c1)ncn2-c1ccc(-c2ccnc(-c3ccncc3)n2)cc1 | -10.5 | -4.0 | 17.8% | -3.7% | -3.8% | -18.2%
CC1(C)CC(=O)C2=C(C1)Oc1ncn(CCO)c(=N)c1C2c1ccccc1 (configuration not stated) | 7.1 | -5.5 | -5.9% | -0.6% | 7.2% | -9.5%
COc1ccc(S(=O)(=O)n2oc(=O)cc2-c2ccccc2)cc1 | 17.9 | 7.9 | 13.6% | -1.2% | -2.0% | -27.3%
CCc1ccc(NC(=O)C2CCC(CNC(=O)[C@@H]3Cc4ccccc4CN3)CC2)cc1 (some centres not stated) | -1.0 | 27.2* | -3.6% | 0.1% | -7.0% | 77.2%
CCOC(=O)N1CCN(C(=O)c2cc3sccc3n2C)CC1 | -8.6 | -3.1 | -0.4% | -1.6% | 8.4% | 13.4%
Cc1ccccc1N=C1NC(=O)CS1 | -5.6 | -9.6 | 4.4% | -7.8% | -2.3% | 2.0%
COC(=O)c1ccc2c(c1)c(C#Cc1ccccc1)c(-c1ccccc1)n2C | + | 59.9* | 71.5% | / | 12.3% | -25.6%
O=[N+]([O-])c1cccc(-c2nn(-c3ccccc3)cc2CO)c1 | 26.6 | 12.1* | -3.0% | 4.1% | -2.8% | -0.3%
CCOc1cc(/C=N/Nc2nnc(C)n2N)ccc1O | 50.3* | 25.4* | 63.4% | 13.3% | -6.7% | -3.7%
Cc1ccc(/C=N/NC(=O)c2cccs2)s1 | 85.0* | 51.9* | -4.1% | -11.2% | -38.1% | -29.1%
NC(=O)c1ccccc1OCc1nc2ccccc2s1 | 97.3* | 33.6* | -2.1% | 4.7% | -0.5% | -14.8%
COc1ccc(C2C(=O)N(C3CCCCC3)CC(=O)N2Cc2ccc3c(c2)OCO3)cc1 (configuration not stated) | -7.1 | -3.0 | -7.7% | 1.0% | -3.6% | 42.2%
O=C(COC(=O)c1ccco1)Nc1nc2ccccc2s1 | 32.2 | 21.5* | 6.2% | -14.5% | -6.8% | 2.6%
CN(c1nc(-c2ccccc2)cs1)C1CCS(=O)(=O)C1 (configuration not stated) | 61.0* | 20.4* | -5.5% | ? | -1.7% | -12.4%
Nc1nc2c(s1)CCc1c-2cnn1-c1ccccc1 | 150.9* | 46.0* | 8.3% | 89.1µM* | -31.3% | -49.2%
N#C/C(=C\c1ccc(N2CCOCC2)o1)C(=O)NCC1CCCO1 (configuration not stated) | 24.3 | -4.9 | -11.9% | -4.4% | -1.0% | 121.0%
O=C(O)/C=C/c1ccc(O)cc1 | / | / | 21.0% | / | / | /
O=C(CN1CCN(c2ccccc2)CC1)Nc1ccccc1Cl | -9.1 | -2.1 | -0.7% | -0.7% | 0.2% | -2.2%[2.29 µM]
N#Cc1c(NC(=O)/C=C/c2ccco2)sc2c1CCCC2 | 67.1* | 51.4* | -0.9% | -15.0% | -2.1% | -33.8%
Cc1nc(NCCc2cnc[nH]2)c2oc3ccccc3c2n1 | 1.5 | -2.0 | -14.7% | -1.4% | -2.9% | -34.2%
CC(=O)Nc1ccc2cc3ccc(NC(C)=O)cc3nc2c1 | 30.3 | 21.0* | -8.5% | -5.2% | -0.1% | -14.4%
O=C(NCC(Cl)c1ccc2ccccc2c1)c1c(F)cccc1F (configuration not stated) | 8.9 | 33.3* | 3.3% | 5.7% | -0.2% | 42.9%
COc1ccc(-c2noc(N(C)CC(=O)Nc3cccc(C(F)(F)F)c3)n2)cc1 | 36.0 | 21.3* | 9.2% | 5.8% | -9.3% | 8.7%
